Hits are enriched below; roughly 4.8% of the tested compounds scored in any of these assays.
IL-1B inflam inh – qHTS for Inhibitors of Inflammasome Signaling: IL-1-beta AlphaLISA Primary Screen. 4.7% of 360,000 active. activity change, % at 57.5 µM. THP-1 LPS/ATP IL-1B secretion, AlphaLISA, 16 h; stronger effect = lower value; in the data active = activity change below about -50%; inconclusive = mostly about -30% to -49%
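Secreted IL-1B measured by AlphaLISA bead assay after 16 h compound exposure of THP-1 cells; compounds (final up to 57.5 uM) added 1 h before LPS (250 ng/mL) and ATP (1.25 mM) stimulation; lower signal means less secretion.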
USP1-UAF1 inh – Inhibitors of USP1/UAF1: Primary Screen; Ubiquitin carboxyl-terminal hydrolase 1 (Homo sapiens), O94782; recombinant USP1/UAF1, Ub-Rhodamine cleavage fluorescence; Potency, µM (highest dose often 57.1 µM), actives largely listed as inhibitors; 0.23% of 390,000 active; AID 743255, 2014; note: nearly all actives have a fitted effect of over 60% in size
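USP1/UAF1 complex at 1 nM was preincubated with compound for 15 min at room temperature, then Ub-Rho substrate (150nM final) was added. Fluorescence (480/540 nm) was read kinetically, 6 reads every 60 seconds.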
ATXN2 expr inh – Primary qHTS for Inhibitors of ATXN expression; HEK-293 ATXN2-luciferase reporter, luminescence, 24 h; 0.72% of 360,000 active; AID 1745845, 2022; Potency, µM (series often up to 57 µM), hits mostly inhibitors; note: nearly all actives have a fitted effect of over 55% in size
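ATXN2-luciferase reporter cells (luciferase flanked by upstream and downstream ATXN2 gene portions) were treated 24 h at 37 °C with compounds at up to 57 uM. SteadyGlo luminescence gave expression; GF-AFC fluorescence gave viability.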
S2 tox – Viability Counterscreen for Primary qHTS for Inhibitors of ATXN expression; Potency, µM (series often up to 56.7 µM), most hits filed as cytotoxic; S2 cells (HEK-293 line with an ATXN2-luciferase reporter) viability, CellTiter-Fluor protease fluorescence, 24 h; AID 651635, 2014; 0.49% of 400,000 active; note: nearly all actives have a fitted effect of over 40% in size
USP2a block – qHTS Assay for Inhibitors of Ubiquitin-specific Protease USP2a Using CHOP2 as the Reporter. 0.01% of 330,000 active. AID 463254, 2010. Ubiquitin carboxyl-terminal hydrolase 2 (Homo sapiens), O75604. USP2 core, Ub-CHOP2 coupled fluorogenic reporter, 485/531. Potency, µM (highest dose often 38.3 µM), hits mostly inhibitors
Target sequence (O75604 whole entry, looked up): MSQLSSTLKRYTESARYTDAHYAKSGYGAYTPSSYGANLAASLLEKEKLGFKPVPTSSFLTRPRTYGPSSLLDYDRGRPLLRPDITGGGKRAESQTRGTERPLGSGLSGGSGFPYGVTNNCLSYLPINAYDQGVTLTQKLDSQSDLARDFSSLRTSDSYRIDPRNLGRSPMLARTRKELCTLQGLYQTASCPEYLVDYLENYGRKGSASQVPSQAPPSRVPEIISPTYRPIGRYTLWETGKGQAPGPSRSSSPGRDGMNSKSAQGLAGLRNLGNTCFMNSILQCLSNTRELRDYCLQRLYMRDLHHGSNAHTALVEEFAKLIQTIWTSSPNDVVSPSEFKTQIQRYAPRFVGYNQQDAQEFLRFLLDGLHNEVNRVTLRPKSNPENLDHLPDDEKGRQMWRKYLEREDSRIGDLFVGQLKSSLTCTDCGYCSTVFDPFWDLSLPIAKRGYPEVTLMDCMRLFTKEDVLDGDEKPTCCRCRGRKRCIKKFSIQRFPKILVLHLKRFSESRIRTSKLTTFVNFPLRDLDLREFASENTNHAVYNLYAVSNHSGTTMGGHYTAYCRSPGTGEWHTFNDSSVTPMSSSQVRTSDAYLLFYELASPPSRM
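Cell-free coupled assay: 10nM USP2 core preincubated 30min RT with compound in Tris-HCl pH 8.0/CaCl2/CHAPS buffer, then 25nM Ub-CHOP2 and 25nM reporter substrate; fluorescence (Ex 485/Em 531) read after 60min RT, normalized to NEM inhibition, concentration-response curves fitted.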
Hits are given with their value; n = inactive; u = inconclusive; x = no result shown; ! = not active in a repeat. Unless noted, calls come from the whole dose curve; as a rule, active = well fitted curve in the direction sought with a large enough effect; inconclusive = small, poorly fitted or top-dose-only effect, or another doubt; inactive = no such curve, though single readings can be large; an effect the other way counts as inactive or inconclusive.

SMILES | IL-1B inflam inh | USP1-UAF1 inh | ATXN2 expr inh | S2 tox | USP2a block
Cc1cc(-c2ccccc2)nc(N/N=C/c2ccc(N(C)C)cc2)n1 | n | n | x | n | x
Cn1cccc1-c1cc2n(n1)CCC(=O)N2CC(=O)Nc1ccc(F)cc1Cl | x | n | n | n | x
COC(=O)[C@@]12C[C@@H](CC(=O)NCCc3ccccc3OC)C(=O)N(Cc3cccc4ccccc34)C1=CCC(C)(C)C2 | n | x | x | x | x
Cn1cccc1/C=N/NC(=O)c1ccco1 | n | n | n | n | n
COc1ccccc1C(=O)Nc1nc2ccccc2s1 | n | n | u | n | n
O=[N+]([O-])c1ccc(N=Nc2ccc(O)cc2O)cc1 | -92 | n | u | u | n
Fc1cccc(CN2CCc3nc(Nc4ccc5c(c4)OCCO5)ncc3C2)c1F | x | n | u | u | x
Clc1ccc2oc3c(Cl)ncnc3c2c1 | -101 | n | n | n | n
Cc1ccc(C(=O)c2cnc3cc4c(cc3c2S(=O)(=O)c2ccccc2)OCCO4)cc1 | -79 | n | n | n | n
CC(=O)c1ccc(NC(=O)Nc2ccc(Cl)cc2)cc1 | -99 | n | n | n | n
O=C(O)/C=C/c1ccc([N+](=O)[O-])o1 | n | n | n | n | n
FC(F)(F)c1nnc2c(Sc3ccc(Cl)cc3)nc3ccccc3n12 | -52.0 | n | u | n | n
O=c1cc(CN2CCN(CCO)CC2)c2cc3c(cc2o1)CCC3 | n | n | n | n | n
COc1ccccc1CCn1cnc(-c2ccc(OC)c(OC)c2)c1C(C)C | -51 | x | n | u | x
CCOc1ccc(NC(=O)C[n+]2ccc(N(C)C)cc2)cc1 | n | n | n | n | n
CCc1ccc(-c2cc(C(=O)O)c3ccccc3n2)s1 | n | n | x | n | n
CC(=O)c1ccc(-c2cc(F)cc3c2OC(CNC(=O)C(C)N2CCOCC2)C3)s1 (centres undefined) | x | x | x | n | x
COc1cc(/C=C/C=C2/CC/C(=C/C=C/c3ccc(O)c(OC)c3)C2=O)ccc1O | -91.9 | n | u | x | x
CCCOc1ccc2cc(-c3ccccn3)c(=O)oc2c1 | n | n | 3.5µM | n | n
COc1cc(/C=C(/C#N)c2nc3ccccc3[nH]2)ccc1OCC(=O)Nc1ccccc1C | n | n | n | x | n
COc1cc(OC)cc(N(C(=O)c2snc(C(N)=O)c2N)C(C(=O)NCC2CCCO2)c2ccc(C)o2)c1 (centres undefined) | x | x | x | x | n
CC(C)(C)OC(=O)NCCc1nnc(S(=O)(=O)Cc2ccc(Cl)cc2Cl)o1 | -117.8 | n | u | x | n
Cc1ccc(S(=O)(=O)N2CCC(=O)N([C@H](COCc3ccc(Cl)cc3)Cc3ccccc3)CC2)cc1 | n | x | n | u | x
CC(Oc1ccc2ccccc2c1)C(=O)NNC(=O)Nc1ccccc1F (centres undefined) | -50.3 | n | n | n | n
NC(=O)c1ccsc1NC(=O)c1ccc(N2CCCC2=O)cc1 | -56.3 | n | x | n | n
SMILES | IL-1B inflam inh | USP1-UAF1 inh | ATXN2 expr inh | S2 tox | USP2a block
CN(C)c1ccc(C=C2C=Cc3ccccc32)cc1 | u | n | n | u | x
COc1cccc(S(=O)(=O)Nc2ccc(C(O)(C(F)(F)F)C(F)(F)F)cc2)c1 | n | x | u | u | x
CN(C)c1cc(N/N=C\c2ccccc2)nc(N(C)C)n1 | -96 | u | n | n | n
CN(C(=O)CN1C(=O)NC(C)(c2cccc(Br)c2)C1=O)C1CCCCC1 (centres undefined) | -89 | n | n | n | n
CCOC(=O)C1=C(N)Oc2cc(O)ccc2C1c1ccc(C)cc1 (centres undefined) | -72 | n | n | n | n
Cc1nn(C(C)(C)C)c(OC(=O)c2cccc(F)c2)c1Sc1ccccc1 | x | u | n | u | x
CNCCCC1Sc2ccccc2Oc2ccccc21 (centres undefined) | -73 | n | u | n | n
O=C(NCC(O)CO)c1c(I)c(C(=O)NCC(O)CO)c(I)c(N(CCO)C(=O)CO)c1I (centres undefined) | x | x | n | n | x
O=C(Nc1nc(-c2cccc([N+](=O)[O-])c2)cs1)C(c1ccccc1)c1ccccc1 | -72 | n | n | n | n
Cc1cccc(NC(=O)C2CCCN(S(=O)(=O)c3c(C)n[nH]c3C)C2)c1 (centres undefined) | x | n | n | n | x
O=C(CCCSc1nnc(SCCCC(=O)c2ccc(F)cc2)s1)c1ccc(F)cc1 | -81 | n | n | n | n
COc1cc(=O)n2c(c1C(=O)NCc1ccco1)CCN(Cc1cccc(Cl)c1)CC2 | x | x | x | n | x
C[C@@H]1CC(=O)NN=C1c1ccc(NN=C(C#N)C#N)cc1 | x | x | 27µM! | 25µM | x
CCOc1ccccc1NC(=O)CC(O)(C(F)(F)F)C(F)(F)F | n | n | n | n | n
COc1ccc(O)c(-c2cc(-c3ccccc3[N+](=O)[O-])[nH]n2)c1 | n | n | n | n | n
COc1ccc(N2CCc3c(C)nc4c(OC)cc(OC)cc4c32)c(OC)c1 | -58 | n | u | u | n
CS(=O)(=O)N1CCN(c2ccc(NC(=O)c3ccc([N+](=O)[O-])o3)cc2)CC1 | -97 | n | x | u | n
O=[N+]([O-])c1ccc(Sc2nnnn2-c2ccccc2)c(Cl)c1 | n | n | n | n | u
O=C(C1CCCCC1)N1CC(=O)N2CCCc3ccccc3C2C1 (centres undefined) | x | x | n | n | x
CCOC(=O)Cc1csc(NC(=O)CCc2ccccc2)n1 | n | n | n | n | n
CCCCn1c(N)c(N(CCC(C)C)C(=O)c2ccc(-c3ccc([N+](=O)[O-])cc3)o2)c(=O)[nH]c1=O | n | n | 14µM | x | n
CC(=O)Nc1ccc(N=Nc2ccccc2)cc1[N+](=O)[O-] | n | n | n | n | x
Cn1c2ccccc2c2cc(/C=N/NC(=O)c3cc(O)ccc3O)ccc21 | -73 | u | n | u | n
Cc1ccc(F)c(NC(=O)/C(C#N)=C(\O)c2ccc(C(C)(C)C)cc2)c1 | n | 22µM | x | n | n
O=C(Nc1nc2cc3c(cc2s1)OCCO3)c1ccco1 | u | n | 8.91µM | u | n
Cc1nc2ccccc2n1Cc1ccc(Br)cc1 | -63 | n | u | n | x
COc1ccc(OCC(O)Cn2c(=N)n(Cc3ccccc3)c3ccccc32)cc1 (centres undefined) | -96.6 | n | u | x | n

Bioassay records (PubChem)
